# Laboratory results published in PubChem BioAssay (NCATS).
# Several values for one entry are separate records, joined by “and”; a condition that tells them apart may be missing. Equal entries are not always repeated. Records with an inconclusive call do not appear. A number with no mark means an inactive call. Activity calls are given as the source filed them. Calls follow the shape of the dose curve; as a rule, active = well fitted cell-killing curve with a large enough effect; inconclusive = small, poorly fitted or top-dose-only effect; inactive = flat fitted curve, though single readings scatter.
# Test: qHTS of pediatric cancer cell lines to identify multiple opportunities for drug repurposing: Primary screen for TC32 cells (AID 1347089); also: nearly all actives have a fitted effect of over 60% in size
# Details: TC32 Ewing sarcoma viability, CellTiter-Glo luminescence, 48 h; series mostly up to 45.8 µM; activity change, negative = cytotoxic: at the top concentration
# Text: Drug repurposing or repositioning has been offered as a strategy for drug development in oncology programs. This approach has special potential for childhood cancers and other rare or orphan diseases, where the expected return on new drug development has been a disincentive to pharmaceuticals.
# In this project we exploit the poly-pharmacology of drugs to discover new indications via phenotypic screening of a panel of 19 well-characterized cell lines derived from solid tumors seen in children and adolescents. The goal is to identify approved drugs with previously unrecognized anticancer properties that has the potential to reveal new mechanisms and biological processes involved in carcinogenesis or drug resistance. We employed a titration-based paradigm (quantitative high-throughput screening or qHTS), where all compounds were tested at multiple concentrations for their effect on cell viability. Concentration-response curves (CRCs) were derived directly from the primary screen, and both potency and efficacy values were used to identify compounds with robust bioactivity profiles. We screened the NIH Chemical Genomics Center (NCGC) Pharmaceutical Collection (NPC) and Mechanism Interrogation Plate (MIPE) small molecule collections of approved and investigational compounds against these cell lines; and measured metabolically active cells after 48 hours of compound treatment as a proxy for cell viability.
# Assay Submitter: Nathalia J. Martinez, National Center for Advancing Translational Sciences, National Institutes of Health, Rockville, MD, USA; email: natalia.martinez@nih.gov
# [1] Shen, M et al. Quantitative high-throughput phenotypic screening of pediatric cancer cell lines identifies multiple opportunities for drug repurposing. Oncotarget 2017 Dec 19;9(4):4758-4772. PMID 29435139.
# The cells were obtained from University of North Carolina (UNC), Pediatric Preclinical Testing Program (PPT), and Coriell Institute (CI).
# qHTS cell viability assay:
# Cells were assayed in growth media at a density of 500-1,000 cells/well. Five microliters of cells were dispensed into 1,536-well, white, solid-bottom, TC-treated plates (Greiner Bio One) using a multidrop dispenser and incubated at 37 degrees C, 5% CO2, under a humidified atmosphere for 5 hours. Twenty-three nanoliters of compounds and controls (neutral control DMSO or positive control bortezomib at final concentration of 2.3 uM) were subsequently transferred by Kalypsys pintool. For primary screens, the MIPE collection was tested at 11-point dilutions (final concentrations range from 0.78 nM to 46 µM) and the NPC collection at 8-point dilutions (final concentrations range from 0.59 nM to 46 µM). Compounds tested in follow-up screens were assayed at 11-point dilutions. Cells were incubated for 48 hours, followed by addition of 3 uL of CellTiter-Glo (Promega). After a 15min incubation at room temperature, samples were analyzed for luminescence intensity using a ViewLux High-throughput CCD imager equipped with clear filters.
# % is scaled to controls: 0 for no effect and ±100 for the full control effect; potency is read from the fitted curve at half-maximal effect.
SMILES,Potency,"activity change, negative = cytotoxic [%]"
CO[C@H]1C[C@@H]2CC[C@@H](C)[C@@](O)(O2)C(=O)C(=O)N2CCCC[C@@H]2C(=O)O[C@H]([C@H](C)C[C@@H]2CC[C@H](OCCO)[C@H](OC)C2)CC(=O)[C@H](C)C=C(C)[C@@H](O)[C@@H](OC)C(=O)[C@H](C)C[C@H](C)C=CC=CC=C1C,3.3 µM (active),–
CCOC(CN1C(=O)[C@](CC(=O)Nc2ccc(C)cc2)(NC(=O)Nc2ccc(C)cc2)c2ccccc21)OCC,–,-0.88
CC[C@]1(O)C[C@@H]2CN(CCc3c([nH]c4ccccc34)[C@@](C(=O)OC)(c3cc4c(cc3OC)N(C=O)[C@@H]3C45CCN4CC=C[C@](CC)([C@H]45)[C@@H](OC(C)=O)[C@]3(O)C(=O)OC)C2)C1 (stereo not given in full),–,-17.8
O=c1cc(N2CCOCC2)oc2c(-c3cccc4c3sc3ccccc34)cccc12,–,2.7
C[C@H]1[C@H](NC(=O)C(=NOC(C)(C)C(=O)O)c2csc(N)n2)C(=O)N1S(=O)(=O)O,–,8.96
COc1cccc2c1CCCC2CCCN1CCN(C2CCCCC2)CC1 (stereo not given),–,-3.22
O=C(N[C@@H](c1ccccc1)[C@@H]1CCCCN1)c1cccc(C(F)(F)F)c1Cl,–,5.98
C[N+]1(C)[C@@H]2CC(OC(=O)[C@H](CO)c3ccccc3)C[C@H]1[C@H]1O[C@@H]12 (stereo not given in full),–,6.96
CN(C)CCC(c1ccccc1)c1ccccn1 (stereo not given),–,-9.44
CCN(CC)C(=O)c1ccc(O)c(OC)c1,–,6.94
OC[C@H]1O[C@@H](n2cnc3c2NC=NC[C@@H]3O)C[C@H]1O,–,12.6
CCCCC1C(=O)N(c2ccccc2)N(c2ccccc2)C1=O,–,4.52
Cc1c[nH]c(C=C2C(=O)Nc3ccccc32)c1CCC(=O)O,–,0.485
O=C1NC(=O)C(=Cc2ccc(-c3ccc(F)cc3)o2)S1,–,7.35
COCCCCC(=NOCCN)c1ccc(C(F)(F)F)cc1,–,-13.6
CC(C)NCC(O)COc1cccc2[nH]ccc12 (stereo not given),–,1.25
O=C(CCCCCCC(=O)Nc1ccccc1)NO,6.64 µM (active) and 14.7 µM (active),–
O=C(O)[C@H]1O[C@H](Oc2cc3oc(-c4ccccc4)cc(=O)c3c(O)c2O)[C@H](O)[C@@H](O)[C@H]1O,–,12.1
CC1(C)CCC[C@@]2(C)[C@@H]1CC[C@@]1(C)OC(=O)C[C@H]21,–,0.747
O=C(O)CCc1nc(-c2ccccc2)c(-c2ccccc2)o1,–,-4.91

SMILES,Potency,"activity change, negative = cytotoxic [%]"
C[C@]12CC[C@@H]3c4ccc(O)cc4CC[C@H]3[C@H]1C[C@@H](O)[C@H]2O,–,4.13
O=C(NOCC(O)CO)c1cc(Br)c(F)c(F)c1Nc1ccc(I)cc1F (stereo not given),–,5.37
Cn1c(N2CCCCS2(=O)=O)nc(C(=O)NCc2ccc(F)cc2)c(O)c1=O,–,9.21
Cn1cc(C=C2C(=O)Nc3cccnc32)c2ccccc21,–,5.31
CC(C)(C)OC(=O)N[C@H]1CCCCCC=C[C@@H]2C[C@@]2(C(=O)NS(=O)(=O)C2CC2)NC(=O)[C@@H]2C[C@@H](OC(=O)N3Cc4cccc(F)c4C3)CN2C1=O,–,14
Cc1cccc(Nc2nc(-c3ccncc3)cs2)c1,–,-9
CN[C@@H](C)C(=O)N[C@H]1CN(C(=O)CC(C)C)CC[C@H]2CC[C@@H](C(=O)NC(c3ccccc3)c3ccccc3)N2C1=O,–,11.6
N#Cc1ccc(NC(=O)Nc2ccccc2Br)c2n[nH]nc12,–,17.3
O=C(O)c1cc(-c2ccccc2)nc2ccccc12,inactive,–
O=C(O)Cc1cccc2ccccc12,inactive,–
NC(=O)NN=Cc1ccc([N+](=O)[O-])o1,–,8.06
CO[C@H]1C(=O)[C@]2(C)[C@@H](OC)C[C@H]3OC[C@@]3(OC(C)=O)[C@H]2[C@H](OC(=O)c2ccccc2)[C@]2(O)C[C@H](OC(=O)[C@H](O)[C@@H](NC(=O)OC(C)(C)C)c3ccccc3)C(C)=C1C2(C)C,1.47 µM (active),–
CN(C)Cc1cccc(N=C(c2ccccc2)c2c(O)[nH]c3cc(C(=O)N(C)C)ccc23)c1,–,-0.395
CC(C)(C)c1cc(C(=O)O)c(NC(=O)Nc2ccc3[nH]ncc3c2)s1,–,-1.3
CC(=O)Nc1ccc([C@H](C)C(=O)Nc2ncc(C(C)C)s2)cc1,16.5 µM (active),–
CC(C)(Cc1ccc2ccccc2c1)NC[C@@H](O)COc1cccc(Cl)c1C#N,–,2.39
CN1CCN(CCOc2cc(OC3CCOCC3)c3c(Nc4c(Cl)ccc5c4OCO5)ncnc3c2)CC1,–,-17.1
CN(C)CCC=C1c2ccccc2COc2ccc(CC(=O)O)cc21,–,7.41
O=C(O)c1ccc(-c2c[nH]c3ncc(-c4ccccc4)cc23)cc1C1CCCC1,–,15.6
Cc1ccc(/C=N/NC(=O)c2ccccc2Oc2ccccc2)o1,–,3.85
